Most compounds without a hit are left out; they make up all but 9.3% or so of the library.
mHtt clearance: compounds clearing mutant huntingtin protein; HeLa Exon1htt(103Q)mCFP, aggregate imaging; zero = plate's median compound well; inhibition, % at 1.5 µM; 47,000 tested, 0.42% active;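 active means inhibition of aggregate fluorescence above about 70%, also judged a hit by eye on the cell image, limit read from the data, passing the limit was not always enough; inconclusive means no rule stated for this call; inactive means not judged a hit on image review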;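 further: cells exposed to compound for three days before fixation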
NADH coupling: inhibitors of enzymes used to reach an NAD/NADH endpoint | coupled PK/LDH NADH assays, four targets | IC50, µM (titrated, usually from 10 µM) | 65,000 tested, 0.02% active | AID 774;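 active means single-dose screening hits from any of four coupled enzyme assays that gave an IC50 when retested across doses; inconclusive means no clear call, values can overlap the other calls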;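 further: the DPM-DC format reads NADH fluorescence rather than 340 nm absorbance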
A340 absorber: compound absorbs light at 340 nm; compound absorbance at 340 nm, fold over control; fold change at 10 µM; 65,000 tested, under 10 active;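 active means at 10 µM dose, initial 340 nm absorbance at least 2 fold that of control wells; inactive means change under 2 fold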;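 further: initial absorbance extrapolated from kinetic A340 decline of NADH oxidation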
Autofluor 339: intrinsic fluorescence of library compounds, ex339/em460 – biochemical, MLSMR library, data from DPM-DC assay, artefact control, profiling panel; compound autofluorescence, ex339/em460 nm, NADH buffer; hits give high values; 1 = no-compound wells, NADH background; fluorescence fold increase at 10 µM; 65,000 tested, 5.5% active; AID 709;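 active means at 10 µM, mean starting fluorescence two-fold or more over control wells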;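 further: signal is the first read of a kinetic run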
M1 antagonist: blocks the rat M1 muscarinic receptor response to acetylcholine; CHO-M1 cells, Fluo-4 calcium, ACh EC80 antagonist mode; hits give low values; B-score at 10 µM; 64,000 tested, 3.4% active; AID 628;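 active means calcium fluorescence response, raw or row-and-column corrected B-score, differing from the plate sample mean either way at a set confidence level, mostly lower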
M1 ag: M1 muscarinic receptor agonism; CHO-M1 cells, Fluo-4 calcium fluorescence, agonist mode; hits give high values; B-score at 10 µM; 64,000 tested, 3% active;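 active means fluorescence rise, raw or as B-score row- and column-corrected plate score, outside the 99.7% band of its plate's samples, either direction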
M1 agonist conf: confirmation of rat M1 muscarinic receptor agonists; shares compounds with M1 ag; CHO-M1 cells, Fluo-4 calcium fluorescence, agonist mode; actives lie on both sides; fluorescence change (max-min) at 10 µM; 1,700 tested, 19% active; AID 1488;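 active means fluorescence change differs from the solvent-only DMSO control mean at a set confidence level in both duplicate runs; inconclusive means differs from solvent-only control mean in just one of two runs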;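 further: an EC20 dose of acetylcholine follows compound addition during the same imaging run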
M4 agonist ctr: rat M4 muscarinic agonism, M1 counter-screen. shares compounds with M1 ag. CHO M4/Gqi5 cells, Fluo-4 calcium fluorescence, agonist mode; actives lie on both sides. fluorescence change (max-min) at 10 µM. 1,700 tested, 9% active. AID 1741;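 active means fluorescence change differing from the plate's solvent-only control wells at 99.7% confidence in both duplicates, whether higher or lower; inconclusive means differs from solvent controls in only one of two duplicates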
Target sequence (P08485 whole entry, looked up): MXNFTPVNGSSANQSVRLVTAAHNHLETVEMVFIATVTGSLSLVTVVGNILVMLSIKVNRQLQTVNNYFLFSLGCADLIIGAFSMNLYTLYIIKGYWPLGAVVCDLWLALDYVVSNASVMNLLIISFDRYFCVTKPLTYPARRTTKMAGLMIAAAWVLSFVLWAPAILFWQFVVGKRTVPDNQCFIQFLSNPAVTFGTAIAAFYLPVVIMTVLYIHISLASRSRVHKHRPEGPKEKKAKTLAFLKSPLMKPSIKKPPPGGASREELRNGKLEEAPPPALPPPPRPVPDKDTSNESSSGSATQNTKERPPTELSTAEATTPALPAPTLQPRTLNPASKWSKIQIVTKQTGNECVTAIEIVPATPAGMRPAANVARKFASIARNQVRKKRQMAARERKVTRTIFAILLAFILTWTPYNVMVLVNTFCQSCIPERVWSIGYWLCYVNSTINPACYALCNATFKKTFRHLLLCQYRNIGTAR
Of the large screens only hits and unclear results are named; the others gave an inactive call (follow-up assays come after a bar, where shown).

CS(=O)(=O)N1CCC(C(=O)Nc2ccc(Oc3ccccc3)cc2)CC1	M1 ag 3.2 | M1 agonist conf inconclusive | M4 agonist ctr inactive
CCOc1cc(-c2nc3ccccn3c2NCC2CCCO2)ccc1O (configuration not stated)	Autofluor 339 3, M1 antagonist -1.8, M1 ag 10 (no result: mHtt clearance) | M1 agonist conf inactive | M4 agonist ctr inactive
COc1cc(OC)c(-c2nnc(-c3ccc(OC)c(OC)c3OC)o2)cc1OC	Autofluor 339 2.1, M1 ag 4.5 | M1 agonist conf -30 | M4 agonist ctr inactive
Cc1ccc(SCc2cc(=O)[nH]c(/N=C(\N)Nc3ccc(C)c(C)c3)n2)cc1	none (no result: NADH coupling, A340 absorber, Autofluor 339, M1 antagonist, M1 ag)
CCCCNc1cc(C)nc(NCc2ccccc2)n1	M1 antagonist -3.2, M1 ag 6.4 | M1 agonist conf inactive | M4 agonist ctr inactive
Cc1ccccc1N1C(=O)c2cccc3c(N(C)CCO)ccc(c23)C1=O	M1 ag 91 | M1 agonist conf 868 | M4 agonist ctr 912
Cc1ccc(-c2nn3c(-c4ccco4)nnc3c3ccccc23)cc1S(=O)(=O)NCC1CCCO1 (configuration not stated)	M1 ag 5.3 | M1 agonist conf inactive | M4 agonist ctr inactive
Cc1cc(N)n(-c2nc(-c3cccnc3)nc3ccccc23)n1	M1 ag 5.62 (no result: mHtt clearance) | M1 agonist conf inconclusive | M4 agonist ctr inactive
CCOC(=O)C1C2C=CC3(CN(c4ccccc4CC)C(=O)C13)O2 (configuration not stated)	none
O=C(c1cc2ccccc2oc1=O)N(Cc1ccc2c(c1)OCO2)Cc1ccco1	M1 ag 5.01 | M1 agonist conf inactive | M4 agonist ctr inconclusive
COc1ccc(CN(Cc2ccccn2)C(=O)CN2C(=O)C(C)Oc3ccccc32)cc1 (configuration not stated)	M1 ag 15 | M1 agonist conf inactive | M4 agonist ctr inactive
O=S(=O)(c1cccc(S(=O)(=O)N2CCC(N3CCCCC3)CC2)c1)N1CCOCC1	M1 ag 5.9 | M1 agonist conf inactive | M4 agonist ctr inactive
O=C(OCc1cccs1)c1ccccc1NS(=O)(=O)c1ccc2c(c1)OCCO2	M1 ag 4 | M1 agonist conf inactive | M4 agonist ctr inactive
COc1ccccc1N1CCN(Cc2nc(N)nc(Nc3ccc(C)c(Cl)c3)n2)CC1	M1 ag 3.3 (no result: mHtt clearance) | M1 agonist conf inconclusive | M4 agonist ctr inconclusive
CCN=C1SC(CC(=O)NC(N)=O)C(=O)N1CC (configuration not stated)	none (no result: mHtt clearance)
CC(=O)Nc1cccc(NC(=O)C2CC(=O)N(c3ccc(C)cc3)C2)c1 (configuration not stated)	M1 ag 3.1 | M1 agonist conf inactive | M4 agonist ctr inactive
COC(=O)C1=C(C)N(c2cc(Cl)cc(Cl)c2)C(=O)C1	none (no result: mHtt clearance)
Fc1ccccc1N1CCN(c2nc3ccccc3n3nnnc23)CC1	M1 ag 12 (no result: mHtt clearance) | M1 agonist conf inconclusive | M4 agonist ctr inactive
CC(C)Cc1nc2oc3c(N4CCN(CCO)CC4)ncnc3c2c2c1CCCC2	none (no result: mHtt clearance)
COc1ccc(C(=O)N(Cc2ccccc2)Cc2cc3cc4c(cc3[nH]c2=O)OCCO4)cc1	none (no result: NADH coupling, A340 absorber, Autofluor 339, M1 antagonist, M1 ag)
Cc1ccc(N2CC(C(=O)NCc3ccccn3)CC2=O)cc1 (configuration not stated)	none
Cc1ccc(-c2nn(-c3ccccc3)cc2C2SCC(=O)N2Cc2ccccc2)o1 (configuration not stated)	none (no result: mHtt clearance)
N=C1C(c2nc3ccccc3c(=O)[nH]2)=C(O)CN1CCO	none (no result: mHtt clearance)
O=C1c2cccc3c(N4CCCCC4)ccc(c23)C(=O)N1c1ccccn1	M1 ag 78 (no result: mHtt clearance) | M1 agonist conf 775 | M4 agonist ctr 819
Cc1ccc(C(=O)N2CCCC(c3nc4c(nnn4Cc4ccccc4)c(=O)[nH]3)C2)cc1 (configuration not stated)	none
CC(=O)Nc1cccc(NC(=O)c2oc3ccccc3c2C)c1	M1 ag 2.3 (no result: mHtt clearance) | M1 agonist conf inactive | M4 agonist ctr inactive
O=c1cc(CN2CCN(c3ccccc3)CC2)c2cc(O)c(-c3ccccc3)cc2o1	none (no result: mHtt clearance)
O=C(CCN1CCCCCC1)Nc1ccc(F)c(F)c1	none
CN(C)CCNC(=O)Cn1nc(C(F)F)cc1C1CC1	none
N=c1c(S(=O)(=O)c2ccccc2)cc2c(=O)n3ccccc3nc2n1Cc1ccco1	Autofluor 339 4, M1 ag 9 (no result: mHtt clearance) | M1 agonist conf inactive | M4 agonist ctr inactive
O=C(CSc1nnc(-c2cccs2)n1-c1ccccc1)c1ccc2c(c1)OCCO2	none (no result: mHtt clearance)
O=C(N1CCOCC1)C(F)(F)C(F)(F)C(F)(F)C(F)(F)C(=O)N1CCOCC1	none (no result: mHtt clearance)
COC(=O)CCC(=O)Nc1ccc(NC(C)=O)cc1	M1 ag 5.51 | M1 agonist conf inactive | M4 agonist ctr inactive
C#CC1(O)CC(C)N(C)C(C)C1 (configuration not stated)	M1 ag 2.4 (no result: mHtt clearance) | M1 agonist conf inactive | M4 agonist ctr inactive
O=C(NCc1ccc2c(c1)OCO2)c1cc(S(=O)(=O)N2CCCCC2)ccc1F	none (no result: mHtt clearance)
CC(=O)Nc1cccc(NC(=O)c2cc3ccccc3o2)c1	none
CN(C)Cc1cc(C(C)(C)c2cc(CN(C)C)c(O)c(CN(C)C)c2)cc(CN(C)C)c1O	none (no result: mHtt clearance)
CCn1ncc(C2=NOC(C(=O)NCc3ccccc3)C2)c1C (configuration not stated)	none (no result: mHtt clearance)
Cc1cc(NC(=O)CSc2nc3sc(C)c(C)c3c(=O)n2C2CCCC2)no1	none (no result: NADH coupling, A340 absorber, Autofluor 339, M1 antagonist, M1 ag)
Cn1c(C(=O)NCC2CCCO2)cc2c(=O)n(C)c3ccccc3c21 (configuration not stated)	none (no result: mHtt clearance)
Cc1cc(N2CCCCC2)nc2ccc(NC(=O)CCC(=O)NCCC(C)C)cc12	none (no result: NADH coupling, A340 absorber, Autofluor 339, M1 antagonist, M1 ag)
CCOC(=O)Cc1cc(=O)[nH]c(/N=C(\N)Nc2ccc(C)cc2C)n1	none (no result: NADH coupling, A340 absorber, Autofluor 339, M1 antagonist, M1 ag)
CCOC(=O)C1CCCN(C(=O)CCC(=O)Nc2ccc3nc(N4CCOCC4)cc(C)c3c2)C1 (configuration not stated)	Autofluor 339 4.7, M1 ag 5.4 | M1 agonist conf inconclusive | M4 agonist ctr inactive
Cc1cc(Cl)ccc1OCC(=O)N1CCCCC1	M1 ag 2.2 (no result: mHtt clearance) | M1 agonist conf inconclusive | M4 agonist ctr inactive
CCOc1cc(C2C(C#N)=C(N)OC(C)=C2C(C)=O)c(Br)c(Br)c1OC(C)C (configuration not stated)	none (no result: NADH coupling, A340 absorber, Autofluor 339, M1 antagonist, M1 ag)
CCOC(=O)C1CCCN(Cc2cc(Br)c(OC)cc2OC)C1 (configuration not stated)	M1 ag 7.9 | M1 agonist conf inactive | M4 agonist ctr inconclusive
CN1/C(=N\O)c2cccc3cccc1c23	Autofluor 339 2.2, M1 ag 6.9 | M1 agonist conf inactive | M4 agonist ctr inactive
Cc1cc2c(c(=O)n1C)C(Cc1ccccc1)C(C#N)=C(N)O2 (configuration not stated)	none (no result: mHtt clearance)
Cc1ccc2oc(=O)c3cc(C(=O)N4CCN(C(=O)c5ccco5)CC4)sc3c2c1	none (no result: mHtt clearance)
CCOc1ccc(-c2nn3c(-c4ccc(F)cc4)nnc3s2)cc1	none (no result: mHtt clearance)
